Assay results from ChEMBL document CHEMBL3988442, “University of Dundee, Small-Polar-MMV Screening Library” (2021).

Target: AMP-activated protein kinase, AMPK (Homo sapiens) (UniProt P54646+O43741+P54619+Q9UGJ0+Q9Y478+Q13131+Q9UGI9)
Test: AMP-dependent Kinase enzyme assay. An in vitro enzyme assay that detects ADP turnover that is directly proportional to AMPK activity. This uses naive AMPK that is activated during the assay with MK-8722
Assay type: functional
Parameters: scale not given: direction of the effect not stated beside the values
Conditions: 30 µM

Row | Structure (SMILES) | Percent Effect
1 | CCc1nnc(NC(=O)c2c3c(nn2C2CCS(=O)(=O)C2)CCC3)s1 (stereo unspecified) | -8.02%
2 | COC(=O)CC1CCCCN1CC(=O)NCCc1ccc(F)cc1 (stereo unspecified) | 6.06%
3 | Cc1ccccc1Cn1cnc2oc(C)c(C(=O)O)c2c1=O | 9.55%
4 | Cc1ccc(CNc2ccn(CCC(N)=O)n2)c(Br)c1 | 1.48%
5 | CN1CCN(CCOc2ccc(NC(=O)c3ccncc3)cc2)CC1 | 0.498%
6 | Cc1cnn(C2CN(CCCOc3ccc(C#N)cc3)C2)c1 | -0.666%
7 | CCc1noc(C(C)N2CCc3c(ncn3C3CC3)C2)n1 (stereo unspecified) | 14.3%
8 | CC(C)(C)c1nc(CC(=O)NCCC(=O)Nc2ccncc2)cs1 | -4.57%
9 | COC(CNC(=O)c1ccoc1)c1cccc(Cl)c1 (stereo unspecified) | -1.5%
10 | Cc1ccc(F)c2c1N(C(=O)c1ccc(S(C)(=O)=O)cc1)CCC2 | 0.782%
11 | CC(C)Cc1ncc2c(n1)CN(c1cc(NCCO)nc(N)n1)C2 | -165%
12 | O=C(CN1CCC(c2nnc(C(F)(F)F)o2)CC1)Nc1cccc(Cl)c1 | -5.71%
13 | O=C(c1ccccc1F)N1CCCC1Cn1c(=O)oc2ccccc21 (stereo unspecified) | 10.9%
14 | CC(C)c1ccc(/C=C/CC(=O)NC2CCS(=O)(=O)CC2)cc1 | -2.16%
15 | NC(=O)CC1CCN(c2cncc(OCc3ccccc3)n2)CC1 | 20.6%
16 | CCC[C@H]1CN(c2cncc(C(=O)N3CCCCC3)n2)C[C@@H]1N(C)C | 14.2%
17 | CCS(=O)(=O)NCc1nc(C)cc(N2CCOCC2)n1 | 0.985%
18 | CC(Oc1ccc2c(c1)OCO2)C(=O)N1CCC(N2CCCC2)CC1 (stereo unspecified) | 6.31%
19 | Cc1ccccc1CCC(=O)N1CCc2ncnc(NCCO)c2CC1 | 0.622%
20 | Cc1nn(C)c2nc(N3CCCC3c3nccs3)sc12 (stereo unspecified) | -1.47%
21 | Cc1noc(C)c1-c1cccc(C2CCN(S(=O)(=O)N(C)C)CC2)n1 | 5.6%
22 | CN(C)S(=O)(=O)N1CCOC(c2cccc(-c3cncnc3)n2)C1 (stereo unspecified) | 9.99%

Row | Structure (SMILES) | Percent Effect
23 | Cc1nc(S(=O)(=O)N2CCCCc3ccccc32)cn1C | 0.965%
24 | c1csc(N2CCN(c3ncnc4sccc34)CC2)n1 | 18.5%
25 | Cc1ccc(F)c(CNc2ccn(CCC(N)=O)n2)c1 | -4.33%
26 | CC(C)Cc1cc(CNC(=O)c2cccc3c2NCCC3)no1 | 1.24%
27 | CC(NCC(=O)N1CCc2sccc2C1)c1ccccc1F (stereo unspecified) | 10.8%
28 | CNc1ccc(C2CN(c3nc(C)cc(C)n3)CCO2)nc1 (stereo unspecified) | 18%
29 | O=C(c1cnc2ccccn12)N1CCCC(c2ccn[nH]2)C1 (stereo unspecified) | 7.56%
30 | O=S(=O)(c1cn[nH]c1)N1CCC(O)(CN2CCC(F)(F)CC2)C1 (stereo unspecified) | 9.16%
31 | O=C(c1cnccn1)N1CCCC(C2=Nc3ccccc3S(=O)(=O)N2)C1 (stereo unspecified) | 22%
32 | CC(C)CNC(=O)c1[nH]nc(C2CC2)c1Br | -2.23%
33 | N#Cc1cccc(NC(=O)N[C@H](CO)Cc2ccc(O)cc2)c1 | 6.46%
34 | COCCN(Cc1sccc1C)C(=O)COc1ccccc1O | 2.3%
35 | COCCN(CC(F)F)c1cc(C(F)(F)F)nc2ncnn12 | 3.49%
36 | CCN(CC1CCCO1)C(=O)NCCNC(=O)c1ccccc1F (stereo unspecified) | 1.37%
37 | COc1ccc(S(=O)(=O)N2CCOC(C)(C(N)=O)C2)cc1 (stereo unspecified) | 15.5%
38 | CCN(CCOC)C(=O)c1cc(COc2ccc3c(c2)CCCC3)on1 | 0.118%
39 | CN(C(=O)C1CCN(Cc2cnc3ccccn23)CC1)c1ccccc1 | -0.957%
40 | Cc1nc[nH]c1CN1CCC(C2CCN(CCc3ccccc3)C2)CC1 (stereo unspecified) | -0.168%
41 | CC(C)c1nn(C)c(Cl)c1CNCC(=O)N1CCN(C)CC1 | -14.6%
42 | COc1ccc2c(c1)CCCN(C(=O)NCC1CCCO1)C2 (stereo unspecified) | 5.17%
43 | O=C(NCC1CCS(=O)(=O)C1)N(Cc1ccccn1)C1CC1 (stereo unspecified) | -6.01%
44 | COC(=O)CC1CCCCN1CC(=O)Nc1cc(F)ccc1F (stereo unspecified) | 7.24%

Row | Structure (SMILES) | Percent Effect
45 | CC(C)(C)c1nc(CNc2cc3c(cc2Cl)NC(=O)CO3)no1 | 2.92%
46 | CC(=O)N1CC(C(=O)NC(C)c2cnn(C)c2C)C1 (stereo unspecified) | 8.59%
47 | CS(=O)(=O)c1ccc(NC(=O)NCCC2=CCCCC2)cc1 | -2.69%
48 | O=C(C1CCCO1)N1CCC(n2cc(-c3ccc(F)cc3)nn2)CC1 (stereo unspecified) | 3.48%
49 | Cc1ccccc1C(=O)NC[C@@H]1CCN(C(=O)C2(O)CCCC2)C[C@H]1O | 2.29%
50 | Cc1nc(NC(=O)C(C)N(C)Cc2ccc3c(c2)OCO3)sc1C (stereo unspecified) | 6%
51 | O=C(NCc1nc[nH]n1)c1cc(COc2cccc(F)c2)[nH]n1 | 2.9%
52 | Cn1cc(CC(=O)N2CCCC(c3ccn[nH]3)C2)cn1 (stereo unspecified) | -1.05%
53 | CN(C)c1cc2c(nn1)CCN(C(=O)c1ccc(-n3cccn3)nc1)C2 | 2.65%
54 | COCCCNC(=O)Nc1c(C)cccc1C(C)C | 7.47%
55 | CN(Cc1ccc2c(c1)OCO2)Cc1cscn1 | -5.54%
56 | Nc1nccnc1C(=O)NC1CCN(Cc2ccccc2)C1 (stereo unspecified) | 7.89%
57 | O=C(NCCc1cc(N2CCOCC2)nc(N2CCCC2)n1)C1CC1 | 13.9%
58 | CCc1ccc2nc(C)cc(C(=O)N[C@@H]3CCCNC3)c2c1 | -2.76%
59 | Cc1cc(CNCC2CNc3ccnn3C2)no1 (stereo unspecified) | -2.57%
60 | O=c1[nH]nc(CNCc2ccc(OC34CCCN(CC3)C4)cc2)[nH]1 (stereo unspecified) | -7.25%
61 | Cc1noc(C)c1C(=O)N(C)C(C)c1ccncc1 (stereo unspecified) | -0.736%
62 | Cn1ncnc1NCc1ccccc1Cl | 1.77%
63 | Cc1ccc(CN2CCS(=O)(=O)C(C)(C)C2)cc1C | -0.279%
64 | CNC(=O)Cc1ccccc1NC(=O)N[C@H]1c2ccccc2C[C@H]1O | 0.934%
65 | CC(=O)c1cccc(OC(C)C(=O)Nc2cnn(CCN(C)C)c2)c1 (stereo unspecified) | -0.8%
66 | CCS(=O)(=O)N1Cc2ccccc2CC1C(=O)OCc1c(C)noc1C (stereo unspecified) | -0.838%
